# Data from PubChem BioAssay (NCI).
# About 83,000 compounds went through this panel and 20% of them were active in at least one assay; those are over-represented in the sample as a whole.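 The test compound was applied at a single concentration to cells in 96-well plates for 48 hours, and percent growth was recorded.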 Values without a mark were called inactive. Active and inactive are the calls of the source. The calls were made as follows: active = growth percent below 10; inactive = the rest.
# Assays:
# Assay in all cases: NCI-60 one-dose screen, 48 h (100 = growth as untreated, 0 = no growth, -100 = all killed)
# Conditions in all cases: 10 µM unless noted
# NCI-H23 lung = system: NCI-H23 lung
# NCI-H226 lung = system: NCI-H226 lung
# NCI-H322M lung = system: NCI-H322M lung
# HOP-62 NSCLC = system: HOP-62 NSCLC
# NCI-H460 lung = system: NCI-H460 lung
# HOP-92 NSCLC = system: HOP-92 NSCLC
# NCI-H522 lung = system: NCI-H522 lung
# A549/ATCC NSCLC = system: A549/ATCC NSCLC
# 786-0 renal = system: 786-0 renal
# COLO 205 colon = system: COLO 205 colon
SMILES,growth (NCI-H23 lung),growth (NCI-H226 lung),growth (NCI-H322M lung),growth (HOP-62 NSCLC),growth (NCI-H460 lung),growth (HOP-92 NSCLC),growth (NCI-H522 lung),growth (A549/ATCC NSCLC),growth (786-0 renal),growth (COLO 205 colon)
NS(=O)(=O)c1ccc(Nc2nc(N/N=C/C=C/c3ccccc3)nc(Nc3ccccc3)n2)cc1,40.1%,58.6%,56.8%,56.2%,6.23% (active),83.9%,66.4%,69.3%,37.6%,55.3%
Cc1[nH]c(C(=O)Nc2ccc(C(N)=O)cc2N2CCOC(C)C2)c(Cl)c1Cl (stereo not given),96.2%,89.9%,95.1%,98.4%,102%,107%,95.1%,99.6%,92.9%,124%
COc1ccc(/C(=N\NC(N)=S)c2ccc(Cl)cc2)cc1OC,27.4%,51.6%,53.6%,27.5%,12%,48.6%,-10% (active),42.4%,42.1%,0.963% (active)
Cc1csc(/N=C(N)/N=C(\N)c2cccs2)n1,90.5%,99.1%,100%,103%,104%,69.1%,98.9%,102%,112%,109%
O=C(/C=C/c1cccc(Br)c1)c1cccc(OCCCCOc2cccc(C(=O)/C=C/c3cccc(Br)c3)c2)c1,98%,103%,103%,107%,100%,115%,98.1%,98.8%,106%,115%
C(=N\Nc1nc(N/N=C/c2ccc3c(c2)OCO3)nc(N2CCCCC2)n1)/c1ccc2c(c1)OCO2,101%,101%,98.5%,123%,90.6%,96%,91.9%,91.4%,86.6%,85.9%
C/C(CC1(O)C(=O)Nc2ccccc21)=N\O (stereo not given),101%,98%,102%,95.2%,101%,93.9%,91.3%,102%,101%,103%
N#C/C(=C\c1ccc(-c2ccc(Cl)cc2)o1)C(=O)Nc1ncc(Cc2ccc(Br)cc2)s1,-30.6% (active),40.3%,19.1%,5.97% (active),-78.1% (active),8.49% (active),4.79% (active),-53% (active),23.4%,41.1%
COc1cc2cc(Oc3ccc(NC(=O)c4cc(C(F)(F)F)cc(C(F)(F)F)c4)cc3)c(C)nc2cc1OCCN1CCOCC1,66.9%,70.3%,98%,88.6%,61.6%,44.8%,58.1%,61.4%,25.3%,66.7%
N#C/C(=N\Nc1ccc(F)cc1)C(=O)Nc1cc(-c2ccccc2)nn1-c1ccccc1,0.456% (active),2.16% (active),0.72% (active),18.2%,4.31% (active),-21.3% (active),6.57% (active),11%,21.3%,-7.35% (active)
CC(=O)c1cc(C(=O)N2c3ccccc3Sc3ccccc32)n2c1ccc1ccccc12,79.1%,60.4%,89.9%,56%,37.9%,85.2%,-1.14% (active),59%,60.6%,40%
O=C(CCCCCCN1CC(=O)N2[C@@H](c3ccccc3Br)c3[nH]c4ccccc4c3C[C@H]2C1=O)NO,63.9%,99.7%,66.1%,61.5%,51.8%,29%,-5.74% (active),88.4%,87.3%,42.8%
Cc1cc(=O)[nH]c(O)c1C#N,100%,101%,98.1%,94.8%,108%,97.4%,101%,103%,103%,107%
CCN(CC)CCOc1ccc(C(=C(C)c2ccc(OC)cc2)c2ccc(OCCN(CC)CC)cc2)cc1,57.8%,61.2%,33.5%,4.72% (active),1.96% (active),-4.16% (active),-4.16% (active),12.3%,-51.1% (active),-56.5% (active)
